# Screening results as filed in PubChem BioAssay.
# Tau fluor cs – counter-screen for tau fibril formation inhibitors | tau K18 P301L Alexa594 fluorescence, heparin fibrillization | Potency, µM (series often up to 57.7 µM), for inactives: top-dose activity change, negative = decrease | 280,000 compounds, 0.93% hits | AID 1463; note: potency is the fitted concentration of half-maximal effect; nearly all actives have a fitted effect of over 55% in size
#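 Human K18 P301L tau (15 uM unlabeled plus 0.24 uM Alexa 594-labeled, final) in 100 mM sodium acetate pH 7 was mixed with compound and 20 uM heparin and incubated 6 hr at 37 C.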
# Coupling enz – inhibits coupling enzyme system, counter-screen for aldolase hits | 290,000 compounds, 0.67% hits | activity change, negative = inhibition, % at 58.2 µM, hits read low | coupling enzyme system counterscreen, AmpLite Red fluorescence; in the data active = activity change below about -30%
#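 Final compound at 57.5 uM, incubated 10 min at RT with coupling enzyme reagent (glyceraldehyde-3-phosphate), then 20 min with substrate and AmpLite Red detection. Fluorescence read at 525/598 nm; tests interference with the coupling assay, not aldolase inhibition.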
# Tau fibril ThT – inhibitors of human tau fibril formation, thioflavin T binding; recombinant tau K18 P301L, heparin-induced fibrillization, ThT fluorescence; Potency, µM (highest dose often 57.4 µM), for inactives: at the highest dose activity, negative = inhibition, usual class: inhibitors; 270,000 compounds, 2.1% hits; P10636; note: potency is the fitted concentration of half-maximal effect; nearly all actives have a fitted effect of over 55% in size
# Target sequence (P10636 561-689 P618L limits assumed): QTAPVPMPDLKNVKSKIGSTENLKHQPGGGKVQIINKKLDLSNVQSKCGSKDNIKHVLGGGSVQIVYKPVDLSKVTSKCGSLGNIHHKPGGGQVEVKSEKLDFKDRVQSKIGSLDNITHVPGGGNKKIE
#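 Using a mix of unlabeled (15 uM) and Alexa 594-labeled (0.24 uM) tau K18 P301L, heparin-triggered fibrillization over 6 hr at 37 C was scored by ThT fluorescence.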
# USP1-UAF1 inh – USP1/UAF1 (human) deubiquitinase inhibition. O94782. recombinant USP1/UAF1, Ub-Rhodamine cleavage fluorescence. Potency, µM (titrated, usually from 57.1 µM), for inactives: at the highest dose activity change, negative = inhibition, most hits filed as inhibitors. 390,000 compounds, 0.23% hits; note: potency is the fitted concentration of half-maximal effect; nearly all actives have a fitted effect of over 60% in size
#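 1 nM enzyme complex + cpd, 15 min RT; start with Ub-Rho 150nM final; kinetic fluorescence ex 480/em 540, 6 reads q60 s. Buffer 50mM HEPES pH 7.8, 0.5mM EDTA, 0.1 mg/ml BSA, 1mM TCEP, 0.01% Tween-20.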
# Tau fibril FP – inhibitors of human tau fibril formation; K18 P301L tau heparin fibrillization, Alexa594 FP, 6 h; 280,000 compounds, 0.39% hits; Potency, µM (series often up to 57.7 µM), for inactives: top-dose activity, negative = inhibition, hits mostly inhibitors; note: potency is the fitted concentration of half-maximal effect; nearly all actives have a fitted effect of over 55% in size
#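 Quantitative HTS format: compounds meet 15 uM recombinant K18 P301L tau and Alexa 594-tau tracer in 100 mM sodium acetate pH 7; 20 uM heparin triggers fibrillization at 37 C over 6 hr; FP gives the signal.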
# * hit, by the source's call; ? = inconclusive; . = no result shown; [ ] = remark or other dose. Shown are actives, neighbours in structure and some others; about 2.3% of the full set was active somewhere. Unless noted, calls come from the whole dose curve; as a rule, active = well fitted curve in the direction sought with a large enough effect; inconclusive = small, poorly fitted or top-dose-only effect, or another doubt; inactive = no such curve, though single readings can be large; an effect the other way counts as inactive or inconclusive. % is set by controls: 0 for no effect and ±100 for the full control effect.
SMILES,Tau fluor cs,Coupling enz,Tau fibril ThT,USP1-UAF1 inh,Tau fibril FP
Cc1nn(-c2ccccc2)c2sc(C(=O)Nc3ccc(Br)cc3)cc12,?,.,?,-5.1%,?
Cc1c(C#N)c(O)[nH]c(=O)c1N=Nc1ccc(Br)cc1C(=O)O,.,-8.4,.,?,.
O=C(COc1ccccc1)NCC(c1ccc(Cl)cc1)N1CCCCC1 (stereo not drawn),-19.6%,.,-9.8%,-7.4%,-3.3%
COCCn1c(N)c(S(=O)(=O)c2cccs2)c2nc3ccccc3nc21,-20.7%,-33.3*,-15.1%,?,-6.1%
O=C(Cn1ncc2c3ccccc3n(Cc3cccc(Cl)c3)c2c1=O)NCc1cccs1,-2.4%,.,0.4%,?,-14.9%
COc1ccc2c(=O)c3c(=O)n(Cc4ccco4)c(-c4ccco4)nc3oc2c1,?,0.3,28.2µM*,-20.9%,-2.6%
CCOC(=O)c1ccc(Nc2nc(C(=O)OCC)nc3ccccc23)cc1,?,-2.9,-7.2%,-4.9%,?
O=C(Nc1cccnc1)Nc1cc(Cl)cc(Cl)c1,?,-0.7,?,-9.9%,25.1µM*
N/N=C(/Cc1nc2ccccc2[nH]1)c1ccc([N+](=O)[O-])cc1,-29.6%,1.5,5.01µM*,-19.6%,-2.9%
CCc1ccc(S(=O)(=O)Nc2ccc(O)c3c(=O)cc(-c4ccccc4Cl)oc23)cc1,?,0.9,-5.4%,?,?
CCN(CC)S(=O)(=O)c1ccc(NC(=O)NCc2noc3ccc(C)cc23)cc1,12.6µM*[quencher],.,8.2%,-9.1%,14.1µM*
Brc1ccc(C2Nc3cccc4cccc(c34)N2)s1,?,-5.1,12.6µM*,-15.0%,?
CCCCC/C=C\C/C=C\C/C=C\C/C=C\CCCCCC(N)=O,-10.0%,0.9,-6.8%,.,-11.2%
O=C1NC(=S)S/C1=C/c1ccc(N2CCOCC2)o1,-9.3%,-51.1*,-2.7%,?,11.5%
COc1cccc(-c2ccc3c(N)c(C(=O)Nc4cc(F)ccc4F)sc3n2)c1,?,.,?,-15.6%,11.7%
COc1ccc(N2CCN(C(=O)CSc3nc4[nH]ncc4c(=O)n3-c3cccc4ccccc34)CC2)cc1,?,-10.3,?,-14.7%,7.7%
CN(C)c1ccc(/C=N/NC(=O)COc2ccccc2)cc1,-16.6%,1.2,?,-21.4%,-0.6%
CCN(c1ccccc1)S(=O)(=O)c1nnc(NC(=O)c2ccccc2OC)s1,-14.2%,2.4,3.16µM*,-33.4%,-6.3%
CCOC(=O)C1CCN(C(=O)c2c(C)oc3c2C(=O)c2ccccc2C3=O)CC1,-18.1%,-46.7*,-15.2%,?,-1.6%
COc1ccc(C(=O)Nc2nc3c(s2)CCc2cc(OC)ccc2-3)cc1,11.2µM*[quencher],.,10µM*,?,?
O=C(O)c1ccc(-c2nc(-c3ccccc3)c(-c3ccccc3)[nH]2)cc1,-8.2%,12.4,-12.8%,-18.8%,7.0%
COc1cccc([C@@H]2Oc3ccc(OC)cc3C[C@H]2OC(=O)N[C@H](C)C2CCCCC2)c1,-4.4%,0.8,-4.8%,.,0.2%
COc1ccccc1NC(=O)Cn1c(=O)c(CNc2ccc(C)cc2)cc2cc3c(cc21)OCCO3,?,.,-14.5%,-24.3%,?
COc1cc(NC(=O)CSc2nnc(C)n3c2cc2oc(C)cc23)cc(OC)c1,-11.5%,.,?,-6.7%,3.3%
Nc1ccc(-c2nc3ccc([N+](=O)[O-])cc3[nH]2)cc1,?,0.1,12.6µM*,-1.2%,13.7%
COc1ccc(NC(=O)Cn2c(=O)oc3cc(S(=O)(=O)N4CCCC4)ccc32)cc1OC,-4.1%,.,6.3%,-25.7%,10.4%
COc1ccc(C(=O)N2CCN(c3nc4c(OC)cccc4s3)CC2)cc1OC,0.8%,.,-17.6%,-16.4%,-9.3%
O=C1c2cccc3cccc(c23)C(=O)N1c1ccncc1,-3.0%,1.1,-1.0%,-2.4%,-3.5%
CC=CC1=C(C(=O)O)N2C(=O)[C@H](NC(=O)[C@H](N)c3ccc(O)cc3)[C@@H]2SC1,-22.9%,-0.9,22.4µM*,.,?
C/C(=N\NC(=O)Cc1csc(N2CCOCC2)n1)c1ccccc1,-9.6%,-0.4,-7.8%,-8.9%,3.7%
